Structures are written as SMILES. Values without a mark were called inactive.

The experiment has as its system Vero E6 infected with SARS-CoV-2. Nature of the experiment: inhibition of SARS-CoV-2 cytopathic effect; higher = more antiviral protection, active = above 15. Conditions: 48 h. For orientation: Protection from cytopathic effect is a common read-out in antiviral testing.

Regarding `CN(C)CCOC(=O)COc1ccc(Cl)cc1` [meclofenoxate], the “inhibition of SARS-CoV-2 cytopathic effect” value (“inhibition” below) (1 nM) was 2.47%; the “inhibition” value (8.33 nM) is 0.23%; the “inhibition” value (100 nM) was 1.17%; the “inhibition” value (833.33 nM) was 1.28%; the “inhibition” value (10000 nM) was 1.66%.
On to `O=C1NC(=O)/C(=C/c2ccc(-c3ccc(F)cc3O)o2)S1`, for which the “inhibition” value was -0.52% (1 nM); -0.98% (8.33 nM); -0.46% (100 nM); -1.39% (833.33 nM); -0.94% (10000 nM).
Turning to `CCN(CC)CCO[C@H]1CC[C@@]2(C)C(=CC[C@@H]3[C@@H]2CC[C@]2(C)C(=O)CC[C@@H]32)C1`, the “inhibition” value is 1.95% (1 nM); 2.95% (8.33 nM); 1.19% (100 nM); 3.83% (833.33 nM); 19.6% (active) (10000 nM).
On the same counts, the results for `CC(C)(C)OC(=O)c1ncn2c1[C@@H]1CCCN1C(=O)c1c(Br)cccc1-2` [bretazenil] are -1.38%, -4.36%, -1.99%, -3.96% and -1.07%.
On to `C[C@@H]1CN(CCCn2c3ccccc3c3ccccc32)C[C@H](C)N1` [rimcazole], for which the “inhibition” value (1 nM) is -0.92%; the “inhibition” value (8.33 nM) is -0.33%; the “inhibition” value (100 nM) was 0.18%; the “inhibition” value (833.33 nM) was -2.52%; the “inhibition” value (10000 nM) is 31.1% (active).
Taken in the same sequence, the figures for `CCCCCCCCc1ccc(CCC(N)(CO)CO)cc1` [fingolimod] were 0%, 2.1%, -0.53%, -4% and 15.2% (active).
In the case of `NC(=O)c1nc(F)cnc1O` [favipiravir], the “inhibition” value runs as follows: (1 nM) -4.88%; (8.33 nM) -2.34%; (100 nM) -0.79%; (833.33 nM) 0.84%; (10000 nM) -6.81%.
For the compound `Nc1ncn([C@@H]2O[C@H](CO)[C@@H](O)[C@H]2O)c(=O)n1` [azacitidine], the “inhibition” value was -3.6% (1 nM); 0.66% (8.33 nM); 0.98% (100 nM); -0.22% (833.33 nM); 0.95% (10000 nM).
As to `NCC(=O)Nc1ccc(-n2nc(C(F)(F)F)cc2-c2ccc3c(ccc4ccccc43)c2)cc1`, the “inhibition” value by setting is: (1 nM) -0.05%; (8.33 nM) 2.22%; (100 nM) 2.09%; (833.33 nM) -1.2%; (10000 nM) -3.56%.
On the same counts, the results for `CC[C@H](c1ccc(O)cc1)[C@@H](CC)c1ccc(O)cc1` [hexestrol] are -3.59%, -0.58%, -0.76%, -3.14% and 2.9%.
Taken in the same sequence, the figures for `CC(C)c1cc(C(=O)N2Cc3ccc(CN4CCN(C)CC4)cc3C2)c(O)cc1O` were -1.87%, -3.96%, -5.27%, -1.1% and 0.31%.
Regarding `Ic1cncc(OC[C@@H]2CCN2)c1`, the “inhibition” value reads like this: (1 nM) 0.24%; (8.33 nM) -0.44%; (100 nM) 0.14%; (833.33 nM) 1.07%; (10000 nM) -0.56%.
Regarding `COc1cc(C(=O)NC2CCCNC2)cc(OC)c1OC` (stereo not given) [troxipide], the “inhibition” value reads like this: (1 nM) 0.11%; (8.33 nM) -0.47%; (100 nM) 1.46%; (833.33 nM) -0.19%; (10000 nM) 2.03%.

The values are drawn from the supplement of paper PMC13380429.
